# Screening data from PubChem BioAssay.
# A selection: hits, their analogues and other compounds. The true share with any hit is near 0.99%.
# C-LANA FP – KSHV C-LANA DNA binding inhibition. MBP-C-LANA/FAM-LBS DNA binding, fluorescence polarization. inhibition, % at 9 µM. 0.078% of 340,000 active;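 active means highest replicate inhibition at or above 60% at 9 µM, even if other replicates fall short; inactive means all replicates below 60% inhibition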;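 further: 0% = neutral control wells and 100% = 4 µM acridine orange control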
# LANA-H2B inh – blocks KSHV LANA binding to histone H2A/H2B; Q9QR71; cell-free LANA-H2A/H2B peptide, fluorescence polarization; 0.6% of 320,000 active; inhibition, % (test concentration not listed); AID 2629; in the data active means inhibition mostly above about 10%, no sharp cut-off; inactive means mostly below about 6.7%
# Keap1 Nrf2 FP – Keap1-Nrf2 (human) interaction inhibition | Q14145 | Keap1 Kelch-Nrf2 peptide fluorescence polarization, 1536-well | inhibition, % at 9.4 µM | 0.15% of 340,000 active; in the data active means inhibition above about 12%;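 further: human Keap1 Kelch domain with fluorescein labeled Nrf2 9mer peptide probe; 0% = neutral control wells and 100% = peptide positive control; higher means more block of Keap1 binding to Nrf2 peptide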
# Target sequence (Q14145 whole entry, looked up, the tested form may be a part): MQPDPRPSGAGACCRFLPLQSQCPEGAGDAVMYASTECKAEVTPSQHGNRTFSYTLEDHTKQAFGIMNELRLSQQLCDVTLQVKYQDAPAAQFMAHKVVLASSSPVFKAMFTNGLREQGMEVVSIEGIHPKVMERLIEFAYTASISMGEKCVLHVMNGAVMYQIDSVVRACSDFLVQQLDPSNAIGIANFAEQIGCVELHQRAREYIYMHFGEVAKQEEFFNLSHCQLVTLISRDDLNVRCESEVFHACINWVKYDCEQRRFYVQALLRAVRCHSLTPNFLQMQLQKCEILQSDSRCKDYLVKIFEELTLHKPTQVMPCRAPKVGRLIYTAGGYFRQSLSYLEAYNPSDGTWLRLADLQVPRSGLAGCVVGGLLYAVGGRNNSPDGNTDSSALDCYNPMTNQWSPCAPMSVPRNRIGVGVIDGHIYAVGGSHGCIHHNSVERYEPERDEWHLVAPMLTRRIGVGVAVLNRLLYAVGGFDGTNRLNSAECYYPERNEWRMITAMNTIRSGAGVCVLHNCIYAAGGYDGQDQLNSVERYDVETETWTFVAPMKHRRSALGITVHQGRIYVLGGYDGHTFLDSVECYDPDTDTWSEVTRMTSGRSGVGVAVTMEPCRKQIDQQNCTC
# cardiac RTF act – increases calcium sensitivity of human cardiac regulated thin filaments; P19429+P45379; IANBD-labeled TnC RTF fluorescence at EC20 calcium; 0% EC20 calcium, 100% full calcium; activation, % at 7.2 µM; 0.24% of 340,000 active; AID 493008;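 active means activation above the mean over all tested compounds plus 3 SD, cut at about 30% in these data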;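 further: rise in fluorescence read as greater calcium sensitivity of cardiac thin filaments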
# RTF Ca sens inh – cardiac RTF calcium desensitization. P19429+P45379. inhibition, % at 7.15 µM. IANBD-labeled cardiac RTF, Ca2+ fluorescence. AID 493244. 0.12% of 340,000 active;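 active means inhibition above the mean inhibition of all tested compounds plus 3 SD, cut at about 17% in these data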;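 further: assay run at fixed EC70 calcium of 1.6 mM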
# Starred values were filed as active, the others as inactive; i = inactive; . = not tested or not shown; + = active, no number; ! = not active in a repeat.
SMILES,C-LANA FP,LANA-H2B inh,Keap1 Nrf2 FP,cardiac RTF act,RTF Ca sens inh
CCN(CC)CCN(Cc1cc2ccc(C)cc2[nH]c1=O)C(=S)Nc1ccccc1C(=O)OC,-2,1,-1,-5,1
CCOc1ccc(C(=O)NC(C(=O)NCCc2ccc(S(N)(=O)=O)cc2)C(C)C)cc1 (stereo unspecified),0,14*,4,2,11
CN1/C(=C\C=C2/SC(=S)N(CC(=O)O)C2=O)C(C)(C)c2ccccc21,-95,-92,-400,773*,i
Cc1cc(Br)c(NC(=O)C(C)Sc2nnnn2C)c(Br)c1 (stereo unspecified),0,0,-1,-5,-9
Cc1ccc(O)c(C(=O)c2cc(C#N)c(=O)n(-c3nccs3)c2)c1,21,0,-28,69*,-111
CC[C@]12c3[nH]c4cc(-c5ccco5)ccc4c3CCN1C(=O)[C@@H](CC(=O)NC/C=C(\C)CCC=C(C)C)C[C@@H]2C(=O)N1CCN(C(=O)c2ccco2)CC1,0,.,-7,5,-7
CCN(CC)CCCNC(=O)c1cc(-c2ccc(O)cc2)on1,-1,0,-1,-3,0
CN(c1cccc(Cl)c1)S(=O)(=O)c1cccc(C(=O)NCc2ccncc2)c1,4,53*,7,-6,-6
COCCNc1ncnc2c1cnn2-c1ccc(Cl)cc1,2,20*,4,2,-3
Cc1ccc(C)c(OCCNc2ncccc2[N+](=O)[O-])c1,3,-1,5,0,-3
COCCn1c(SCC(=O)Nc2cccnc2Cl)nc2cc(Cl)ccc2c1=O,1,5,2,-4,0
COc1ccc(-[n+]2c(C)cc(/C=C3\Sc4ccccc4N3C)cc2C)cc1,-11,-99,-19,44*,-55
Cc1ccc(C)c(-n2ccnc2SCC(=O)c2c(N)n(C3CC3)c(=O)[nH]c2=O)c1,-1,+,-4,1,-3
CC(C)(C)C(=O)Nc1ccc(F)cc1[N+](=O)[O-],1,12*,6,-1,-6
CC(OC(=O)CNC(=O)c1ccccc1F)C(=O)Nc1nc(-c2ccccc2)cs1 (stereo unspecified),-1,-3,-5,6,6
COc1cc(/C=C2\SC(=Nc3ccccc3)NC2=O)cc(Cl)c1O,-31,-1,-8,63*,-92
CN(c1ccccc1)S(=O)(=O)c1cccc(C(=O)NCc2ccccc2)c1,0,2,-1,1,-13
CC1CCCC(NC(=O)Cn2cc([N+](=O)[O-])ccc2=O)C1C (stereo unspecified),1,7,-3,-3,-13
CN(c1ccccc1)S(=O)(=O)c1cccc(NC(=O)CCNC(=O)c2ccc(Cl)cc2)c1,-1,165*,-2,-1,-2
C[n+]1cccc(C(=O)[O-])c1,-1,-1,1,3,11
CCc1cccc(C)c1NC(=S)NCc1cccn1C,-2,3,0,5,-6
CCCc1nnc(NS(=O)(=O)c2ccc(OC)cc2)s1,2,15*,7,3,3
COC(=O)c1cn(CC(=O)Nc2ccc(F)cc2)c2ccccc12,1,12*,2,0,0
COc1ccc(N(CC(=O)NCc2ccc(F)cc2)C(=O)CCC(=O)Nc2ccccn2)cc1,1,4,-1,7,-12
CC(C)(C)c1ccccc1NC(=O)c1ccc(-n2cncn2)c([N+](=O)[O-])c1,1,.,-5,-2,-3
SMILES,C-LANA FP,LANA-H2B inh,Keap1 Nrf2 FP,cardiac RTF act,RTF Ca sens inh
COc1ccc(C(=O)Nc2nc3ccccc3c(=O)[nH]2)cc1,0,40*,0,0,-5
Cc1cc(=O)[nH]c(N)n1,0,13*,3,-2,-1
CCCCN1C(=O)/C(=C/C=C2\Oc3ccccc3N2CC)SC1=S,1,.,-8,186*,-241
O=C(CNC(=O)N1CC(=O)Nc2ccccc21)NCCc1ccc(Cl)cc1,1,17*,-1,4,-9
Cc1cc(NC(=O)C(C)SCC(=O)N(C)CC(=O)Nc2ccc(Br)cc2C)no1 (stereo unspecified),2,-2,1,-5,-1
O=C(CC1C(=O)N(c2ccc(Cl)cc2)C(=S)N1CCc1ccncc1)Nc1ccc(F)cc1 (stereo unspecified),0,0,-5,39*,1
Cc1sc2nc(CSCC(=O)Nc3cc(F)ccc3F)[nH]c(=O)c2c1C,0,-1,0,-1,-13
O=C(COc1ccccc1Br)Nc1ccccc1C(F)(F)F,1,3,-6,-5,-27
CSc1cccc(NC(=S)N(CCCN2CCCC2)Cc2cccn2Cc2ccc(Cl)cc2)c1,-1,13*,-1,3,-2
Cc1cc(C)c(NC(=O)CSCc2nc3sc(C)c(C)c3c(=O)[nH]2)c(Cl)c1,0,55*,-5,7,-11
CCn1cc(C(=O)OCC(=O)c2ccccc2)c(=O)c2ccc(C)nc21,-5,.,1,-1,-7
CCCOc1ccc(/C=N/NC(=O)CSc2ccccn2)cc1OC,0,12*,5,1,-6
COCCn1c(SCC(=O)Nc2ccc(C(N)=O)cc2)nc2c([nH]c3ccccc32)c1=O,2,5,-2,-1,-4
Cc1cccc(NC(=O)COC(=O)CCc2c[nH]c3ccccc23)c1,-4,2,-5,2,0
COc1cc(/C=N/NC(=O)CSc2ccccn2)ccc1O,1,-3,0,2,3
O=C(Nc1ncc2c(n1)CC(c1ccco1)CC2=O)c1ccccc1 (stereo unspecified),1,44*,3,-6,-1
CC1CC(OC(=O)C(O)c2ccccc2)CC(C)(C)N1C (stereo unspecified),1,17*,1,2,-2
COc1ccc(C)cc1NC(=O)C1CC(=O)N(Cc2ccco2)C1 (stereo unspecified),0,13*,1,0,-10
O=C(c1cc(COc2c(F)cccc2F)on1)N1C[C@H]2CC[C@H]1C2,1,-1,2,2,-8
C=CCN=C1N[C@@H](c2cccc(C(F)(F)F)c2)C(C(=O)OC)=C(C)N1CC,-1,5,-4,10,-13
CCOC(=O)/C(C#N)=C\C=C1C=CN(C)C=C1,-43,-21,-143,59*,-76
O=C1OC(CC(=O)N(Cc2nnc(-c3ccccc3Cl)o2)C2CC2)c2ccccc21 (stereo unspecified),0,20*,-8,-3,-3
Cc1ccccc1S(=O)(=O)Cc1ccc(C(=O)N2CCN(c3cccc(C)c3C)CC2)o1,2,-2,-1,-11,-2
O=C1CC(=O)C(n2cncn2)C(c2cccc(Cl)c2)C1 (stereo unspecified),3,16*,2,-8,-1
COc1ccc(/C=C2\SC(=S)N(CC(=O)N(C)C3CCS(=O)(=O)C3)C2=O)cc1 (stereo unspecified),-1,14*,-5,3,-6
CC1CCC(C(C)C)C(OC(=O)Cn2c(-c3ccccc3)[n+](C)c3ccccc32)C1 (stereo unspecified),1,172*,0,26,-9
